Assay results taken from ChEMBL document CHEMBL3988442, “University of Dundee, Small-Polar-MMV Screening Library” (2021).
In all, about 48,000 compounds went through this assay and about 13,000 (27%) showed an effect of 50% or more. Some of the results follow.

Each compound was assayed on Wolbachia pipientis (assay: Anti-Wolbachia Cell-Based Screen). Conditions: 5 µM.
Type: functional
Design: scale not given: in the data most compounds retested in dose-response had high values

In order of falling “Percent Effect” value:
1. CN(Cc1ccc(F)cc1)CC1(O)CCN(C(=O)c2ccccn2)C1 (stereo unspecified)  129.8%
2. CO[C@H]1C[C@@H]2CN(C(=O)c3ccc(C)s3)C[C@@H]2C1  128.5%
3. O=C(O)COc1ccc(CN2CCCC(Cc3cccnc3)C2)cc1 (stereo unspecified)  125.7%
4. CCCc1n[nH]c(C2CN(C(=O)c3ccc[nH]3)CCO2)n1 (stereo unspecified)  125.3%
5. Cc1cnn(CC2CCCN2C(=O)Cc2c(C)noc2C)c1 (stereo unspecified)  123.7%
6. CO[C@H]1C[C@@H]2CN(C(=O)Cc3ccc(C)s3)C[C@@H]2C1  123.2%
7. CN(Cc1ccc(F)cc1)CC1(O)CCN(C(=O)c2ccncc2)C1 (stereo unspecified)  120.1%
8. Cc1cnn(CC2CCCCN2C(=O)Cc2c(C)noc2C)c1 (stereo unspecified)  117.3%
9. CCCc1n[nH]c(C2CN(C(=O)c3cccc4[nH]ncc34)CCO2)n1 (stereo unspecified)  117.3%
10. COc1ccc(F)cc1C(=O)N1C[C@H]2C[C@H](OC)C[C@H]2C1  117.3%
11. COc1ccc(CCC2CCCN(CC(=O)O)C2)cc1 (stereo unspecified)  116.8%
12. O=C(N1CCCC1)N1Cc2nccn2CC(Cn2ncccc2=O)C1 (stereo unspecified)  113.1%
13. Cc1cnn(CC2CCCN2C(=O)CCc2c(C)nc(C)[nH]c2=O)c1 (stereo unspecified)  112.3%
14. Cc1cnn(CC2CCCN2C(=O)CCc2c(C)noc2C)c1 (stereo unspecified)  111.6%
15. COCC(=O)N1Cc2nccn2CC(Cn2ncccc2=O)C1 (stereo unspecified)  110.2%
16. O=C(c1ccco1)N1Cc2nccn2CC(Cn2ncccc2=O)C1 (stereo unspecified)  108.6%
17. CCCc1n[nH]c(C2CN(C(=O)c3cccc4cn[nH]c34)CCO2)n1 (stereo unspecified)  108.2%
18. O=C(c1ccc[nH]1)N1Cc2nccn2CC(Cn2ncccc2=O)C1 (stereo unspecified)  107.9%
19. O=C(c1ccccc1)N1Cc2nccn2CC(Cn2ncccc2=O)C1 (stereo unspecified)  106.9%
20. CCCc1n[nH]c(C2CN(C(=O)c3cccnc3N(C)C)CCO2)n1 (stereo unspecified)  106.9%
21. NC(=O)N1Cc2nccn2CC(Cn2ncccc2=O)C1 (stereo unspecified)  106.3%
22. Cc1ncc(C(=O)NCCNc2ccncc2)s1  106.3%
23. CCCc1n[nH]c(C2CN(C(=O)c3n[nH]c4ccccc34)CCO2)n1 (stereo unspecified)  103.5%
24. Cc1cnn(CC2CCCN2C(=O)CCc2c(C)nn(C)c2C)c1 (stereo unspecified)  103.1%
25. CN(Cc1ccc(F)cc1)CC1(O)CCN(C(=O)c2ccsc2)C1 (stereo unspecified)  101.4%
26. O=C(O)COc1ccc(CN2CCCC(CCc3ccccc3)C2)cc1 (stereo unspecified)  98.9%
27. O=C(CC1CC1)N1Cc2nccn2CC(Cn2ncccc2=O)C1 (stereo unspecified)  90.4%
28. Cc1ncncc1C(=O)N1CCC(O)(CN(C)Cc2ccc(F)cc2)C1 (stereo unspecified)  90.38%
29. CCc1ncc(C(=O)NCCNc2ccncc2)s1  82.39%
30. CO[C@H]1C[C@@H]2CN(C(=O)c3cccc4c3OCCO4)C[C@@H]2C1  78.24%
31. Cc1nccn1CC1CCCN(Cc2ccc(-c3cccnc3)cc2)C1 (stereo unspecified)  30.54%
32. CC(NC(=O)NC1CCN(Cc2ccncc2)CC1)c1ccc(F)cc1 (stereo unspecified)  24.84%
33. COc1coc(CN2CCCC(CCc3ccc(F)cc3)C2)cc1=O (stereo unspecified)  20.93%
34. Cc1nc(NC(=O)OC(C)(C)C)sc1C#N  16.95%
35. O=C(C1CC=CC1)N1Cc2nccn2CC(CN2CCCC2)C1 (stereo unspecified)  16.54%
36. Cc1sc(-c2ccco2)nc1C(=O)N(CC1CCOC1)C1CC1 (stereo unspecified)  13.16%
37. CCc1noc(C2CCCCN2C(=O)c2nnc3ccccc3n2)n1 (stereo unspecified)  13%
38. Cc1nn(C)c(C)c1CCC(=O)N1CCCC1Cn1cccn1 (stereo unspecified)  11.22%
39. COc1ccc(F)cc1C(=O)N1CC(c2ccncc2)C1  9.533%
40. Cc1csc(N2CCN(C(=O)Cc3ccc(C)s3)CC2)n1  9.508%
41. Cc1cc(CNC(=O)C2CCCCN2C(=O)OC(C)(C)C)no1 (stereo unspecified)  8.299%
42. COc1ccc(CNCCc2cccc(C(N)=O)c2)cc1O  8.083%
43. CN(C)CC1(O)CCCN(C(=O)c2cnc(-c3ccccn3)nc2)C1 (stereo unspecified)  7.408%
44. COc1ccc(CCC2CCCN(C(=O)CCc3cc(O)no3)C2)cc1 (stereo unspecified)  6.592%
45. Cn1cc(CNc2cnn(CC3CCCO3)c2)c(-c2ccncc2)n1 (stereo unspecified)  4.968%
46. COCC1CN(C(=O)c2ccco2)Cc2nccn2C1 (stereo unspecified)  4.87%
47. O=C(O)C(F)(F)F.O=C(O)C(F)(F)F.c1snnc1CN1C[C@H]2CCC[C@@H](CN3CCOCC3)[C@H]2C1  4.838%
48. O=C1CCCN1CC1CN(C(=O)N2CCOCC2)Cc2nccn2C1 (stereo unspecified)  4.749%
49. CSc1ccccc1C(=O)Nc1ccc(OC2CCN(C)CC2)cc1  4.435%
50. CC(C)OCCOCc1cccc(NC(=O)NCc2ccncc2)c1  3.047%
51. Cc1cc(C)n(CC2CCCN2C(=O)Cc2c(C)noc2C)n1 (stereo unspecified)  2.87%
52. CCN(Cc1cccc(C(=O)Nc2c(C)cnn2C)c1)[C@H]1COC[C@@H]1O  2.472%
53. CC(C)c1n[nH]c(C2CN(C(=O)c3cccc4cn[nH]c34)CCO2)n1 (stereo unspecified)  2.376%
54. C[C@H]1C[C@H]2CN(C(=O)c3cccc4c3OCCO4)CC[C@H]2O1  2.231%
55. Cc1cnn(CC2CCCCN2C(=O)Cc2csc(C)n2)c1 (stereo unspecified)  1.923%
56. CS(=O)(=O)N1Cc2nccn2CC(Cn2ncccc2=O)C1 (stereo unspecified)  1.411%
57. Cc1cnn(CC2CCCN2C(=O)CCc2nc3ccccc3[nH]2)c1 (stereo unspecified)  1.047%
58. CNS(=O)(=O)c1ccc(C(=O)NCCNc2ncccn2)cc1  1.025%
59. Cc1ccc(CC(=O)NC(C)C(=O)N2CCS(=O)(=O)CC2)s1 (stereo unspecified)  0.993%
60. COc1ccc(C(=O)NCCCC2(C3OCCO3)CCOCC2)cc1  0.9631%
61. CCCC(C)(C)NC(=O)c1cnc(C)s1  -0.6309%
62. CCCc1n[nH]c(C2CN(C(=O)c3ccco3)CCO2)n1 (stereo unspecified)  -0.9471%
63. OCC(O)CSCc1ccc(Cl)cc1Cl (stereo unspecified)  -1.817%
64. CCCc1n[nH]c(C2CN(C(=O)C3=COCCC3)CCO2)n1 (stereo unspecified)  -2.018%
65. COc1ccc2c(c1)CN(Cc1nc3c(cnn3C)c(=O)[nH]1)CC2  -2.019%
66. CN(C)CC1(O)CCN(C(=O)c2cnc(-c3cccnc3)nc2)C1 (stereo unspecified)  -2.107%
67. COC1CCN(Cc2csc(C(C)C)n2)CC1  -2.369%
68. CCc1ncc(C(=O)NCCNC(=O)Cc2ccc(F)cc2)s1  -2.58%
69. CCN(Cc1nc(COC)no1)C(=O)CCNC(=O)c1ccccc1F  -2.73%
70. COCC(C)NC(=O)CN1CCC2(CC1)OCCO2 (stereo unspecified)  -2.993%
71. CCOC1CCCN(C(=O)c2[nH]nc(C(C)C)c2Br)C1 (stereo unspecified)  -3.012%
72. O=C(O)C(F)(F)F.O=C(O)C(F)(F)F.O=C(c1ccccn1)N1Cc2nccn2CC(CN2CCOCC2)C1 (stereo unspecified)  -3.585%
73. Cc1ccc(OC2(C(=O)O)CCN(C(=O)c3ccsc3)CC2)cn1  -3.963%
74. CCCc1n[nH]c(C2CN(C(=O)c3cc(F)ccc3OC)CCO2)n1 (stereo unspecified)  -4.099%
75. CN(C)C(=O)CCC1CCCN(Cc2ccc(-c3cccnc3)cc2)C1 (stereo unspecified)  -4.388%
76. O=C(CC1CC1)N1Cc2nccn2CC(CN2CCCC2)C1 (stereo unspecified)  -4.92%
77. CSCc1noc(C2CCC(=O)N(CCc3ccccc3)C2)n1 (stereo unspecified)  -4.988%
78. CC(C)c1nsc(NC2CCOC3(CCCC3)C2)n1 (stereo unspecified)  -5.666%
79. CN(C)CC1(O)CCCN(C(=O)c2ccccc2-n2cncn2)C1 (stereo unspecified)  -6.613%
80. O=C(N1CCN(c2ccccc2O)CC1)C1(O)Cc2ccccc2C1  -7.176%
81. O=C(N[C@@H]1CN(c2ncccn2)C[C@@H]2CCCO[C@@H]21)c1ccnnc1.O=C(O)C(F)(F)F  -7.292%
82. CN(C)CC1(O)CCN(C(=O)c2ccc(-n3cnnc3)cc2Cl)C1 (stereo unspecified)  -7.306%
83. CC(C)N(CC(N)=O)Cc1cccc(Br)c1  -7.902%
84. Cn1nnc2cc(C(=O)NS(=O)(=O)c3ccc(F)cc3)ccc21  -8.568%
85. CN(Cc1ccc(F)cc1)CC1(O)CCN(C(=O)c2ccccc2)C1 (stereo unspecified)  -10.29%
86. CN(C)CC1(O)CCN(C(=O)c2cnc(-c3ccccn3)nc2)C1 (stereo unspecified)  -10.46%
87. COc1ccc(F)cc1C(=O)N1CCCC(n2nc(C)nc2C)C1 (stereo unspecified)  -10.5%
88. C[C@@H]1C[C@H]2CN(C(=O)c3cccc4c3OCCO4)C[C@H]2O1  -11.28%
89. Cn1nnc2cc(C(=O)NS(=O)(=O)Cc3ccc(F)cc3)ccc21  -12.26%
90. Cn1cc(CNCC2Cn3nnc(-c4ccccc4)c3CO2)cn1 (stereo unspecified)  -12.32%
91. CN(Cc1cccnc1)CC1CN(C(N)=O)Cc2nccn2C1 (stereo unspecified)  -13.65%
92. COc1ccnc(CN2CCCC(CCc3ccccc3)C2)c1OC (stereo unspecified)  -14.6%
93. CCc1ncc(C(=O)NCCNc2ncnc3sccc23)s1  -14.73%
94. O=C1CCCN1CC1CN(C(=O)CC2CCCC2)Cc2nccn2C1 (stereo unspecified)  -15.1%
95. Cc1cc(CN(C)C2CCN(c3cccc(-c4cscn4)c3)CC2)on1  -19.07%
96. Cc1[nH]c(=O)[nH]c(=O)c1CN1CCCC(CCc2ccccc2)C1 (stereo unspecified)  -19.89%
97. CC(CN1CCCC1)C(=O)N1CCC(c2nccn2CC2CC2)CC1 (stereo unspecified)  -20.21%
98. Cc1ccc(-c2nnc(CN3CCOCC(CO)C3)o2)n1C (stereo unspecified)  -20.97%
99. COCC1CN(C(=O)c2ccc(C)o2)Cc2nccn2C1 (stereo unspecified)  -22.35%
100. CSc1ncc(C(=O)N2C[C@H]3CC[C@@H]2CN(c2ncccn2)C3)cn1  -34.6%
101. Cc1ncc(C(=O)NCCNc2ncnc3sccc23)s1  -47.31%
